Source: PubChem BioAssay (several laboratories)
BoNT-A LC inh2: blocks Botulinum neurotoxin A light chain protease; multiplex microsphere protease substrate cleavage, flow cytometry; inhibition, % at 10 µM; actives 0.17% (n = 360,000)
Vc quorum ag: quorum light induction in luxS cqsA deficient V. cholerae. V. cholerae BH1578 lux reporter, luminescence, 6 h. activation, % at 18.7 µM. actives 0.16% (n = 350,000); in the data active means activation mostly above about 9.7%, no sharp cut-off; inconclusive means no clear call, values can overlap the other calls; inactive means mostly below about 3.7%
BoNT F protease: BoNT F light chain protease inhibition; actives 0.22% (n = 360,000); Multiplex microsphere protease cleavage assay, flow cytometry; inhibition, % at 10 µM; in the data active means inhibition above about 35%, passing the limit was not always enough; inconclusive means no clear call, values can overlap the other calls
Anthrax LF prot: inhibitors of Bacillus anthracis lethal factor protease | P15917 | multiplex microsphere protease cleavage assay, LF | inhibition, % at 10 µM | actives 0.12% (n = 360,000) | AID 588501
Target sequence (P15917 whole entry, looked up): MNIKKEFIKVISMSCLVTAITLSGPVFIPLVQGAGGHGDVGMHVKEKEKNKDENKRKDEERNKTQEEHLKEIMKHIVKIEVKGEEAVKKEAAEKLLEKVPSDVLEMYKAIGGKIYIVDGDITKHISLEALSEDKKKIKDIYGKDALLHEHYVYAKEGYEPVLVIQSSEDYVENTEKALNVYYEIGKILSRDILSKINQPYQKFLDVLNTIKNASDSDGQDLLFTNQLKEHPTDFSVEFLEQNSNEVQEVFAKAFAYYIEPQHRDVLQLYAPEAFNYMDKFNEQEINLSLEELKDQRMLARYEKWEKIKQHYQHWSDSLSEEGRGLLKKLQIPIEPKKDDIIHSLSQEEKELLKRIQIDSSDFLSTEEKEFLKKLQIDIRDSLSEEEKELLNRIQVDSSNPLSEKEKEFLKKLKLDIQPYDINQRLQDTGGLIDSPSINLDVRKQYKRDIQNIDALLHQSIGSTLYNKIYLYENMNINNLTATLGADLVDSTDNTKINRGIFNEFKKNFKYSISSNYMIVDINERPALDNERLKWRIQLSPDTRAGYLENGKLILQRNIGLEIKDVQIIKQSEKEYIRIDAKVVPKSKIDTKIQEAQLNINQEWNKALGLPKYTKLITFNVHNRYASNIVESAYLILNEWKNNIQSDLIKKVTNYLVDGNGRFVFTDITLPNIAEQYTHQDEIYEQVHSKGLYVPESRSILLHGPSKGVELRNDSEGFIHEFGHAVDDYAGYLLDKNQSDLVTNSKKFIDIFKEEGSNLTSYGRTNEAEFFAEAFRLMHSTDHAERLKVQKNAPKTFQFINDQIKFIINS
Bead autofluor: compound fluorescence in toxin protease inhibitor counterscreen; AID 624483; compound autofluorescence counterscreen, microsphere flow cytometry; stronger effect = higher value; actives 3.1% (n = 360,000); fluorescence intensity (concentration not given with the values); in the data active means fluorescence intensity above about 16000; inconclusive means no clear call, values can overlap the other calls
BoNT-A LC CP1: inhibitors of Botulinum neurotoxin A light chain protease. shares compounds with BoNT F protease. multiplex microsphere protease assay, flow cytometry. inhibition, % at 10 µM. actives 3% (n = 720); in the data active means inhibition above about 32%
BoNTF LC inh 1: inhibitors of Botulinum neurotoxin F light chain protease; AID 602140; inhibition, % at 10 µM; shares compounds with BoNT F protease; multiplex microsphere protease cleavage assay, flow cytometry; 720 tested, under 10 active; call rule not given here
Anthrax LF CP1: blocks anthrax lethal factor protease | multiplex microsphere protease cleavage assay, LF | 720 tested, under 10 active | shares compounds with BoNT F protease | inhibition, % at 10 µM; call rule not given here
Hits are given with their value; i = inactive; ? = inconclusive; nt = no result shown. Shown are actives, neighbours in structure and some others; about 3.5% of the full set was active somewhere. Unless noted, no stated cut-off is given here; in the data, active means inhibition above about 30%; inconclusive means no clear call, values can overlap the other calls; inactive means below that.

SMILES | BoNT-A LC inh2 | Vc quorum ag | BoNT F protease | Anthrax LF prot | Bead autofluor | BoNT-A LC CP1 | BoNTF LC inh 1 | Anthrax LF CP1
O=C(Nc1ccc(Nc2ccccc2)cc1)c1c(F)c(F)c(F)c(F)c1F | i | i | i | 39.6 | i | i | i | i
Cc1nn(-c2ccccc2)c2sc(C(=O)N3CCCCC3)cc12 | i | i | 38.5 | i | i | i | i | i
COc1ccc(CN(C)CCc2ccccn2)cc1OC | i | i | i | i | i | nt | nt | nt
CS(=O)(=O)N1CCc2cc(C(=O)Nc3ccc(O)cc3)ccc21 | i | i | 55.7 | i | i | i | i | i
Cn1ccnc1C(O)c1cc(C(C)(C)C)c(O)c(C(C)(C)C)c1 (stereo not drawn) | i | i | i | 31.7 | i | i | i | i
COc1ccc(NC(=O)CSc2nnc(-c3ccco3)n2C)cc1 | i | i | i | i | i | nt | nt | nt
COc1ccc(C(CNC(=O)c2cccc(S(=O)(=O)Nc3ccccc3OC)c2)N2CCCC2)cc1 (stereo not drawn) | i | i | 36.9 | i | i | i | i | i
COc1ccccc1C(=O)C1CCCN(C(=O)CN2CCCCC2=O)C1 (stereo not drawn) | i | i | i | i | i | nt | nt | nt
O=C(CCCc1ccccc1)N1CCN(C2CCCCC2)CC1 | nt | i | nt | nt | nt | nt | nt | nt
O=C(N/N=C/C(Br)=C/c1ccccc1)c1cccs1 | i | i | i | i | i | nt | nt | nt
Fc1cccc(/C=N/NC(=S)Nc2ccccc2Cl)c1 | i | i | i | i | i | nt | nt | nt
Cc1ccccc1Cn1nc(C)c(NC(=O)c2cc3nc(-c4ccco4)cc(C(F)(F)F)n3n2)c1C | i | nt | i | i | i | i | i | i
O[C@H]1CN(CC2CCCCC2)[C@@H](c2ccc(Cl)cc2)C[C@@H]1n1cc(-c2ccc(F)cc2)nn1 | i | i | i | i | i | nt | nt | nt
Cc1cccc(NC(=O)c2cc(S(=O)(=O)N(C)c3ccc(F)cc3)ccc2Cl)n1 | i | i | i | i | ? | nt | nt | nt
CC(=NNC(=S)N1CCN(c2ccccn2)CC1)c1ccccn1 | i | i | i | i | i | nt | nt | nt
CC1(c2nnc(Cc3ccccc3)o2)CC(c2ccncc2)=NO1 (stereo not drawn) | i | i | i | i | i | nt | nt | nt
CC(=O)c1cccc(N2C(=O)CC(N3CCN(S(=O)(=O)c4ccc(Cl)cc4)CC3)C2=O)c1 (stereo not drawn) | i | i | i | i | i | nt | nt | nt
Cc1ccc(NS(=O)(=O)c2ccc(Cl)c(C(=O)Nc3cccc(C(=O)O)c3)c2)cc1 | i | i | ? | i | i | i | i | i
O=C(O)c1ccc(NS(=O)(=O)c2ccc(Cl)c(C(=O)Nc3ccccc3)c2)cc1 | i | i | ? | i | i | i | i | i
O=C(Nc1cnn(Cc2ccccc2)c1)c1cc2nc(-c3ccco3)cc(C(F)(F)F)n2n1 | i | i | i | i | i | i | i | i
Cc1nn(C)cc1NC(=O)c1cc2nc(-c3ccco3)cc(C(F)(F)F)n2n1 | i | i | i | i | i | i | i | i
COc1cc2nc(/C=C/c3ccc(N(C)C)cc3)sc2cc1SC | 39.4 | i | i | i | i | i | i | i
Cc1cc(-c2onc3ccc(Cl)cc23)ccc1O | i | i | i | i | i | nt | nt | nt
NC(=O)C(c1ncc(C(F)(F)F)cc1Cl)c1c(Cl)cccc1Cl (stereo not drawn) | ? | i | 48.0 | ? | ? | i | i | i
CCc1ccc(-c2cc(C(F)(F)F)n3nc(C(=O)Nc4c(C)nn(Cc5ccc(F)cc5)c4C)cc3n2)s1 | 32.7 | i | i | i | i | i | i | i
SMILES | BoNT-A LC inh2 | Vc quorum ag | BoNT F protease | Anthrax LF prot | Bead autofluor | BoNT-A LC CP1 | BoNTF LC inh 1 | Anthrax LF CP1
O=C(CC(=O)Nc1ccccc1F)Nc1ccccc1F | i | i | i | 41.5 | i | i | i | i
O=C(c1cc(C2CCCCN2C(=O)OCCF)on1)N1CCOCC1 (stereo not drawn) | i | i | i | i | i | nt | nt | nt
O=C(Nc1ccccc1C(=O)O)c1cc(S(=O)(=O)Nc2ccccc2)ccc1Cl | i | i | ? | i | i | i | i | i
CCOC(=O)c1cn2nc(-c3ccc(OCC)cc3)cc2nc1C1CCN(C(=O)OC(C)(C)C)CC1 | i | i | i | i | i | nt | nt | nt
O=C(c1ccccc1)c1ccc(C(=O)O)c(C(=O)O)c1 | i | i | i | i | i | nt | nt | nt
Nc1nc(SCC(=O)Nc2cc(-c3ccccc3)nn2-c2ccccc2)n[nH]1 | ? | i | 40.1 | i | i | i | i | i
C[C@H]1CC[C@@]2(O[C@H](CCO)C[C@H](O)[C@H]2O)O1 | i | i | i | i | i | nt | nt | nt
O=[N+]([O-])c1ccccc1OCCOc1ccccc1[N+](=O)[O-] | i | i | i | i | i | nt | nt | nt
O=C(N=C1SC2CS(=O)(=O)CC2N1c1ccccc1Cl)C1CCCO1 (stereo not drawn) | i | i | i | i | i | nt | nt | nt
COc1ccc(OC)c(-c2nc3cc4ccccc4cc3nc2-c2ccccc2)c1 | 62.5 | i | i | i | i | 34.1 | i | i
Cc1ccc(OCC(O)CN2CCOCC2)c(C)c1 (stereo not drawn) | i | i | ? | i | i | nt | nt | nt
C1CCCCCC(NCCN2CCNCC2)CCCCC1 | i | i | i | i | i | nt | nt | nt
Cc1ccc(C)c2nc(N3CCCC3)c(C#N)cc12 | 36.2 | i | i | i | i | i | i | i
O=c1oc2ccccc2c(N2CCC(c3ccccc3)CC2)c1[N+](=O)[O-] | i | i | i | i | i | nt | nt | nt
COc1ccc(-n2nc(C(=O)NCC(=O)NCc3cccc(F)c3)c3ccccc3c2=O)cc1Cl | i | i | 36.3 | i | i | i | i | i
Nc1sc(-c2ccccc2)c(Cc2ccccc2)c1C(=O)O | i | i | i | i | i | nt | nt | nt
CC1C(=O)N2CCCc3cc(NC(=O)C(=O)NCCc4ccc(F)cc4)cc1c32 (stereo not drawn) | nt | i | nt | nt | nt | nt | nt | nt
Cc1nn(Cc2ccc([N+](=O)[O-])cc2)c(=O)n1N(C)c1ncc(C(F)(F)F)cc1Cl | i | i | 38.4 | i | i | i | i | i
CCOC(=O)N1CCN(C(=O)c2ccc(C)c(S(=O)(=O)Nc3ccccc3)c2)CC1 | i | i | 34.5 | i | i | i | i | i
CC(=O)c1ccc(NS(=O)(=O)c2cccc(C(=O)Nc3ccccc3C(=O)O)c2)cc1 | i | i | i | i | i | i | i | i
CCOC(=O)C1=C(Cn2cnc3ccccc32)NC(=O)NC1c1ccc(Cl)cc1 (stereo not drawn) | i | i | i | i | i | nt | nt | nt
CN(C(=O)CCN1C(=O)c2ccccc2C1=O)c1ccccc1 | i | i | i | i | i | nt | nt | nt
Cc1cc(-c2nnc(SCC(=O)Nc3nc(-c4ccccc4)cs3)o2)no1 | i | i | i | i | i | nt | nt | nt
COc1ccc(CCNC(=O)CN2C(=O)NC(c3ccccc3)(c3ccccc3)C2=O)cc1 | i | i | i | i | i | nt | nt | nt
CCOC(=O)CC(=O)CSc1ncc(C(=O)OCC)c(N)n1 | i | i | 134.1 | 50.3 | i | i | i | i
CCOC(=O)c1cnc(SC2CC(=O)N(c3cccc(OC)c3)C2=O)nc1N (stereo not drawn) | i | i | i | i | i | i | i | i
Cc1cc2c(sc3c(C)ccc(C)c32)c(C)n1 | i | i | ? | i | i | i | i | i
